Calls of active or inactive are those of the source. Unless noted, how the calls were made is not given here.
Tests used:
[1] = tested on: Wnt5a (protein binding on small-molecule microarray); assay: small molecules binding Wnt5a protein – biophysical, small-molecule microarray, 635/667 nm fluorescence, primary screen (AID 1142); settings: 635 nm fluorescence, higher = more signal;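 further: fluorescence read at 667 nm with signal to noise per printed feature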
[2] = ATP-based viability of Huh7 replicon cells – cell-based, CellTiter-Glo luminescence, basal, 48 h, cytotoxicity control for HCV replication inhibitor project, primary screen (AID 1143); settings: higher = more signal, called active from +8 up or from −8 down;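 further: Huh7 hepatoma cells carrying a hepatitis C replication reporter with no stimulus; test concentration not given here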
[3] = Pseudomonas biofilm growth suppression – PAO1 strain, BacTiter-Glo luminescence, LB-PBS, primary screen (AID 1144); settings: P. aeruginosa PAO1 biofilm, 12 h, higher = more signal
[4] = basal CRE-LacZ reporter activity in PC12 – cell-based, unstimulated, primary screen (AID 1145); settings: no forskolin, luminescence, 4.5 h, higher = more signal, called active from +8 up or from −8 down
[5] = forskolin-driven CRE-LacZ activity in PC12 – cell-based, CRE-LacZ reporter, forskolin-stimulated, primary screen (AID 1146); settings: luminescence, 4.5 h, higher = more signal, called active from +8 up or from −8 down;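 further: PC12 cells with 6xCRE LacZ reporter stimulated by forskolin 10 µM; beta-galactosidase reporter signal reflecting CREB driven transcription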
[6] = target: Streptavidin (Streptomyces avidinii) (UniProt P22629); assay: compounds binding control protein streptavidin – biophysical, small-molecule microarray, 635/667 nm fluorescence, artefact control for SMM compound annotation, primary screen (AID 1147); settings: higher = more signal;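 further: signal reflects streptavidin binding to arrayed compounds as a control protein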
Chain of Streptavidin (Streptomyces avidinii) (P22629 whole entry, looked up): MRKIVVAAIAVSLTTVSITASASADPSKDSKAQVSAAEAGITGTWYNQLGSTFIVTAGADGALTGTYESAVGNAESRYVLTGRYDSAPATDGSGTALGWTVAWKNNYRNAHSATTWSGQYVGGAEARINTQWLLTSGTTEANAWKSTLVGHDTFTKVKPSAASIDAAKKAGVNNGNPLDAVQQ

[7] = probe aInhba binding on compound microarray – biochemical, small-molecule microarray, 635/667 nm fluorescence, primary screen (AID 1148); settings: higher = more signal;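 further: score merges 667nm spot fluorescence with signal-to-noise for antibody binding to printed compounds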
Torsin-1A (Homo sapiens) [8] = target: Torsin-1A (Homo sapiens) (UniProt O14656); assay: TOR1A wild-type binding on microarray – cell lysate, small-molecule microarray, lysate, 635/667 nm, primary screen (AID 1149); settings: COS7 hTOR1A-WT lysate, 635 nm fluorescence, higher = more signal
Chain of Torsin-1A (Homo sapiens) (O14656 whole entry, looked up): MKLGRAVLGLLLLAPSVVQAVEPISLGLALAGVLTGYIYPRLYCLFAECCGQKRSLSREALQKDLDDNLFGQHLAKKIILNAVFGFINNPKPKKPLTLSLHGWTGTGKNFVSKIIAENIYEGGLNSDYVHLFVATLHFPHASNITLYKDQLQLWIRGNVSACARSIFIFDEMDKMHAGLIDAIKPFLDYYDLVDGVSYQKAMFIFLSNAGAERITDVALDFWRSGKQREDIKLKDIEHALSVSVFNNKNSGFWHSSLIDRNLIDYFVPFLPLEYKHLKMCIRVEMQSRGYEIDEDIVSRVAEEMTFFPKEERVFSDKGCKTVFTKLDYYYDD

Torsin-1A (Homo sapiens) [9] = target: Torsin-1A (Homo sapiens) (UniProt O14656); assay: torsin A mutant lysate binding on microarrays – cell lysate, small-molecule microarray, COS7 lysate, 635/667 nm fluorescence, primary screen (AID 1150); settings: COS7 hTOR1A mutant lysate, 635 nm fluorescence, higher = more signal;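 further: score pools 667 nm emission and signal to noise measuring lysate protein binding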
[10] = tested on: Sonic hedgehog protein (Shh); assay: Sonic hedgehog microarray binding compounds – biochemical, small-molecule microarray, 635/667 nm fluorescence, primary screen (AID 1151); settings: 635 nm fluorescence, higher = more signal;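 further: Shh protein binding to compounds spotted on small-molecule microarray slides; score combines spot fluorescence intensity with signal-to-noise across triplicate slides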
[11] = optical density shifts of acrAB sulA E. coli – strain DRC41, OD650, 48 h, E. coli filamentation inducer project, primary screen (AID 1152); settings: higher = more signal, called active from +8 up or from −8 down;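 further: E. coli MC1000 strain DRC41 lacking acrAB efflux pump and sulA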
[12] = probe aLefty1 binding on compound microarray – biochemical, small-molecule microarray, 635/667 nm fluorescence, primary screen (AID 1153); settings: higher = more signal;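 further: score merges spot fluorescence with signal-to-noise ratio from the scanned slide images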
[13] = plasmodial surface anion channel blockers, osmotic lysis – cell-based, P. falciparum Indochina, OD700, 1 h, primary screen (AID 1154); settings: P. falciparum Indochina infected RBC osmotic lysis, higher = more signal, called active from +8 up or from −8 down
[14] = plasmodial surface anion channel blockers, osmotic lysis – cell-based, P. falciparum Indochina, OD700, 2 h, primary screen (AID 1155);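 further: lysis reports solute entry through the parasite surface anion channel PSAC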; settings: P. falciparum Indochina infected erythrocytes, higher = more signal, called active from +8 up or from −8 down
[15] = changes in parasitized red cell lysis, either direction – P. falciparum Indochina, OD700, 3 h, PSAC antagonist project, primary screen (AID 1156); settings: P. falciparum-infected erythrocytes, osmotic lysis, higher = more signal, called active from +8 up or from −8 down
[16] = plasmodial surface anion channel blockers, osmotic lysis – cell-based, P. falciparum Indochina, OD700, 18 h, primary screen (AID 1157); settings: P. falciparum Indochina infected erythrocytes, osmotic lysis OD700, 18 h; higher = more signal, called active from +8 up or from −8 down
[17] = S6 kinase pathway phospho-S6 level changes – cell-based, A549, cytoblot, luminescence, serum-stimulated, primary screen (AID 1158); settings: 5 h, higher = more signal;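 further: serum-stimulated A549 lung adenocarcinoma cells; signal is phosphorylated S6 detected by cytoblot immunostaining with HRP secondary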
[18] = target: NADPH oxidase 2 (Homo sapiens) (UniProt P04839); assay: compounds shifting NOX2 Amplex Red fluorescence – cell-based, HEK293-NOX2, PMA-stimulated, NOX inhibitor project, primary screen (AID 1159); settings: 45 min, higher = more signal, called active from +8 up or from −8 down; further: test concentration not given here
Chain of NADPH oxidase 2 (Homo sapiens) (P04839 whole entry, looked up): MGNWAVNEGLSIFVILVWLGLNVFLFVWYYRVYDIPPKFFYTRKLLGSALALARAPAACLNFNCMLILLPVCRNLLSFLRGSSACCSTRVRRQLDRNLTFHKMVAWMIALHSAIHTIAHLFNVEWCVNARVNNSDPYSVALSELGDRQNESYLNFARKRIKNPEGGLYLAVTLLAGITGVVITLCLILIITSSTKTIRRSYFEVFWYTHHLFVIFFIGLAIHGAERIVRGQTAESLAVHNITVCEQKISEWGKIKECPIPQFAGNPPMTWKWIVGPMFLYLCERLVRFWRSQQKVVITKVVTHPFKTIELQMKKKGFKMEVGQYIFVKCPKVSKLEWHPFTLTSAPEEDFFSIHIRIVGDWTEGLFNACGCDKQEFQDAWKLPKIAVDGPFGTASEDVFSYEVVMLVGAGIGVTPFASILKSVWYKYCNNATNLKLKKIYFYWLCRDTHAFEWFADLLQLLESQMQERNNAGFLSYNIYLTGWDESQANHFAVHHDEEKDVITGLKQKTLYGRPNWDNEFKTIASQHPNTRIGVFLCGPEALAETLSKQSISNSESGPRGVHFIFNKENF

[19] = target: NADPH oxidase 4 (Homo sapiens) (UniProt Q9NPH5); assay: compounds shifting NOX4 Amplex Red fluorescence – cell-based, HEK293-NOX4, tetracycline-induced, NOX inhibitor project, primary screen (AID 1160); settings: HEK293-NOX4, Amplex Red H2O2 fluorescence, 45 min; higher = more signal, called active from +8 up or from −8 down
Chain of NADPH oxidase 4 (Homo sapiens) (Q9NPH5 whole entry, looked up): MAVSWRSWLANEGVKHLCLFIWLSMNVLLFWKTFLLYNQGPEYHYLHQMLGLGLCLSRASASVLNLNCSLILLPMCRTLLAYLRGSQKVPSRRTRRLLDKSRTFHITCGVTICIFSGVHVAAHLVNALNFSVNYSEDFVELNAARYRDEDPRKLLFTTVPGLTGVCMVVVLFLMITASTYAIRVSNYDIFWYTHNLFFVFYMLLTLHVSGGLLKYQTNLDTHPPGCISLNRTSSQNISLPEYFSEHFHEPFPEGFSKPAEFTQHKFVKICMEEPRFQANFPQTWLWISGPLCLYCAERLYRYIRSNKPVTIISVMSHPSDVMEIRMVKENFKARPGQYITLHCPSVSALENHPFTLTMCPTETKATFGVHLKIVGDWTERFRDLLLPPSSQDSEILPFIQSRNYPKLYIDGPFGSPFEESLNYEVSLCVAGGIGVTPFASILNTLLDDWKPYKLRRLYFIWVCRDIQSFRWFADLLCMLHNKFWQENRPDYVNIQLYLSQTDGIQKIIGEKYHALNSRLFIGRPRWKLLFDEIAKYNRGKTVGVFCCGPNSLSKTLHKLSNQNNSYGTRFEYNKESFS

[20] = target: NADPH oxidase 5 (Homo sapiens) (UniProt Q96PH1); assay: compounds shifting NOX5 Amplex Red fluorescence – cell-based, HEK293-NOX5, NOX inhibitor project, primary screen (AID 1161); settings: HEK293-NOX5, ionomycin, 45 min, higher = more signal
Chain of NADPH oxidase 5 (Homo sapiens) (Q96PH1 whole entry, looked up): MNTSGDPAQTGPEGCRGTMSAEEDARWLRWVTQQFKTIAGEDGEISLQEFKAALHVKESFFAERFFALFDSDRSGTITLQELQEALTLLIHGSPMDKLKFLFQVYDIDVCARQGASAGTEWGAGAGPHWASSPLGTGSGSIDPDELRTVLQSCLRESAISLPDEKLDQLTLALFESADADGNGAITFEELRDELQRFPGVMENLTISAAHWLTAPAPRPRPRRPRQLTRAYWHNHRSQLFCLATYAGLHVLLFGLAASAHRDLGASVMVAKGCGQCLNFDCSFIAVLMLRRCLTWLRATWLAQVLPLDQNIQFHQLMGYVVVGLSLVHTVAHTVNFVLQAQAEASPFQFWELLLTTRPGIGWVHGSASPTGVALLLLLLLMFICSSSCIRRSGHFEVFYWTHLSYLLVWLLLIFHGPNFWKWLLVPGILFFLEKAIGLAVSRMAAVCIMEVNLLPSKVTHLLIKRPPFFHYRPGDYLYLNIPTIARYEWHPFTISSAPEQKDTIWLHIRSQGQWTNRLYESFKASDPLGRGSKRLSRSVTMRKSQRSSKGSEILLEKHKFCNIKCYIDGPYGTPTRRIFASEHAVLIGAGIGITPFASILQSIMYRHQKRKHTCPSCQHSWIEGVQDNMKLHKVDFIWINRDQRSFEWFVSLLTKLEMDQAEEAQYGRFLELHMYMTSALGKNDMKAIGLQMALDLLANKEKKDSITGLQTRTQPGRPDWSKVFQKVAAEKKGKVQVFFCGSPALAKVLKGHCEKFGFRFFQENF

Row | SMILES | composite z-score [1] | z-score [2] | z-score [3] | z-score [4] | z-score [5] | composite z-score [6] | composite z-score [7] | composite z-score (Torsin-1A (Homo sapiens) [8]) | composite z-score (Torsin-1A (Homo sapiens) [9]) | composite z-score [10] | z-score [11] | composite z-score [12] | z-score [13] | z-score [14] | z-score [15] | z-score [16] | z-score [17] | z-score [18] | z-score [19] | z-score [20]
1 | CN1C(=O)C2C=CC(C(O)c3cccc(O)c3)N(Nc3ccccc3)C2C1=O (stereo not given) | 0.0652 | 0.656 (inactive) | 0.373 (inactive) | 0.0501 (inactive) | 0.233 (inactive) | -0.404 | 0.142 | -0.379 | 0.548 | -0.128 | -0.85 (inactive) | 0.147 | -0.0746 (inactive) | 0.253 (inactive) | -0.606 (inactive) | 0.287 (inactive) | -0.967 | -2.6 (inactive) | -5.27 (inactive) | -4.62
2 | COc1ccc([Si](C)(C)[C@H]2[C@H](CC(=O)N(CCO)Cc3ccccc3)O[C@@]3(C(=O)N(Cc4cccc(N5CCOC5=O)c4)c4ccccc43)[C@@H]2C)cc1 | -0.031 | -4.86 (inactive) | -0.388 (inactive) | 1.27 (inactive) | -0.863 (inactive) | 0.0212 | -0.0523 | 0.898 | 0.931 | 1.22 | 0.359 (inactive) | 0.114 | 12.9 (active) | 2.72 (inactive) | 1.68 (inactive) | 1.31 (inactive) | 0.315 | 0.681 (inactive) | 0.7 (inactive) | 2.48
3 | CCCCN1CC=CC23O[C@@H]4/C=C\CCC(C)OC(=O)C4[C@H]2C(=O)N(C(CO)C(C)C)[C@@H]3C1=O (stereo not given in full) | -0.0931 | 0.415 (inactive) | 0.524 (inactive) | -0.895 (inactive) | -0.651 (inactive) | -0.271 | -0.128 | 0.624 | 0.517 | 1.42 | -0.0695 (inactive) | 0.13 | 1.65 (inactive) | -0.361 (inactive) | 0.826 (inactive) | 0.406 (inactive) | 1.81 | 1.4 (inactive) | -0.506 (inactive) | 2.14
4 | CC(C)(C)OC(=O)CC[C@@]1(C(=O)NCc2ccccc2)N=C(c2ccc(OCCCO)cc2)O[C@@H]1c1ccccc1N=[N+]=[N-] | 0.717 | -2.53 (inactive) | 0.014 (inactive) | 1.73 (inactive) | -0.947 (inactive) | 1.8 | 0.0839 | -0.183 | 1.33 | 0.101 | 0.775 (inactive) | 0.347 | 33.2 (active) | 30 (active) | 4.99 (inactive) | 6.74 (inactive) | 0.787 | -1.8 (inactive) | 0.457 (inactive) | -1.86
5 | COC(=O)[C@@]1(Cc2ccc(OC)cc2)[C@H]2c3cc(C(=O)N4CCCC4)n(Cc4cccc5ccccc45)c3C[C@H]2CN1C(=O)c1ccccc1 | 0.43 | -2.8 (inactive) | 1.14 (inactive) | 0.0041 (inactive) | 0.259 (inactive) | 0.688 | 0.447 | -0.25 | 0.338 | -0.338 | -0.492 (inactive) | 0.258 | 3.9 (inactive) | 0.408 (inactive) | 1.48 (inactive) | 0.983 (inactive) | 0.0019 | 0.208 (inactive) | 1.74 (inactive) | -1.45
6 | COCCOC(=O)N1C(=O)[C@@]2(c3ccccc31)[C@H](C(=O)N1CCN(c3ncccn3)CC1)[C@H]1C(=O)O[C@H](c3ccccc3)[C@H](c3ccccc3)N1[C@@H]2c1ccc(O)cc1 | 0.135 | -2.65 (inactive) | 0.0365 (inactive) | 0.631 (inactive) | -0.484 (inactive) | 0.284 | -0.41 | -0.396 | -0.35 | 1.07 | 0.81 (inactive) | 0.0661 | 1.78 (inactive) | 0.672 (inactive) | 0.481 (inactive) | 0.261 (inactive) | 0.0481 | 1.25 (inactive) | -0.0154 (inactive) | 2.19
7 | COC(=O)[C@@]1(Cc2ccccc2)[C@H]2c3cc(C(=O)N(C)C)n(Cc4c(CO)[nH]cc(C)c4=O)c3C[C@H]2CN1C(=O)c1ccccc1 | 0.259 | 0.229 (inactive) | 0.268 (inactive) | -0.568 (inactive) | 0.977 (inactive) | 0.0174 | -0.0963 | 0.376 | 0.478 | -0.842 | -1.16 (inactive) | 0.0004 | 0.758 (inactive) | -0.16 (inactive) | 0.338 (inactive) | 0.248 (inactive) | -0.482 | 0.495 (inactive) | 0.334 (inactive) | -1.91
8 | [N-]=[N+]=NCc1ccccc1C[C@]1(C(N)=O)N=C(c2ccc(OCCCO)cc2)O[C@H]1c1ccccc1 | 0.0841 | -3.8 (inactive) | -1.02 (inactive) | 0.101 (inactive) | 0.0159 (inactive) | 0.363 | 0.0227 | 0.851 | 0.885 | -1.23 | 1.06 (inactive) | -0.227 | 21 (active) | 3.55 (inactive) | 0.0533 (inactive) | 0.913 (inactive) | 0.349 | -3.27 (inactive) | -0.839 (inactive) | -1.95

From PubChem BioAssay
